Pf growth 96h – P. falciparum growth inhibition at 96 hours; P. falciparum luciferase reporter growth, 96 h; Potency, µM (doses to about 28.7 µM), without a hit: top-dose activity change, negative = inhibition, actives largely listed as inhibitors; 320,000 compounds, 6.9% hits; note: potency is the fitted concentration of half-maximal effect
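P. falciparum expressing integrated firefly luciferase, in erythrocytes at 2% hematocrit, 0.05% parasitemia, incubated with compounds 96 h at 37 C, 5% CO2. Growth inhibition read as loss of luminescence; two-generation exposure targets delayed-death apicoplast inhibitors.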
HCV inhibitor – blocks hepatitis C virus. Huh7.5.1 HCVcc-Cre infection, luciferase reporter, 44 h. Potency, µM (titrated, usually from 41.8 µM), for the others: at the highest dose activity change, negative = inhibition, hits mostly inhibitors. 340,000 compounds, 3.4% hits. AID 651820; note: potency is the fitted concentration of half-maximal effect
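A cell-based infection assay in which seeded cells (1,000 per well) receive test compound after 4 h, are inoculated with HCVcc-Cre at approximately 0.5 moi, and are incubated 44 h before luminescence detection.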
HCMV inh – human cytomegalovirus inhibition | activity change, negative = inhibition, % at 57.5 µM | HFF cells, HCMV-luciferase reporter, 72 h; active compounds read low | 410,000 compounds, 4.5% hits; in the data active = activity change below about -60%; inconclusive = no clear call, values can overlap the other calls; inactive = above about -39%
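Compounds were evaluated in HFFs infected with an HCMV luciferase reporter virus (MOI 1 PFU/cell). Luciferase in lysates collected 72 h post infection served as the replication measure.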
Marburg entry inh – Marburg virus entry inhibition; 300,000 compounds, 1.8% hits; Marburg virus pseudotyped entry inhibition, cell reporter; Potency, µM (titrated, usually from 37.8 µM), without a hit: at the highest dose activity change, negative = inhibition, most hits filed as inhibitors; AID 540276; calls by dose curve; tested in HEK293 cells; note: potency is the fitted concentration of half-maximal effect
LASV entry inh – Lassa virus entry inhibition; 300,000 compounds, 1.2% hits; AID 540256; Lassa virus pseudotype entry inhibition, cell reporter; Potency, µM (series often up to 37.9 µM), inactives show at the highest dose activity change, negative = inhibition, actives largely listed as inhibitors; calls by dose curve; tested in HEK293 cells; note: potency is the fitted concentration of half-maximal effect; nearly all actives have a fitted effect of over 50% in size
Pf growth 48h – P. falciparum growth inhibition at 48 hours (one generation); AID 504832; Potency, µM (titrated, usually from 28.7 µM), for inactives: at the highest dose activity change, negative = inhibition, actives largely listed as inhibitors; P. falciparum luciferase growth in erythrocytes, 48 h; 310,000 compounds, 5.9% hits; note: potency is the fitted concentration of half-maximal effect
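In quantitative HTS format, infected erythrocytes bearing luciferase-reporter parasites were treated for a single generation at 37 C. Luminescence after adding detection reagent served as the growth measure.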
* hit, by the source's call; ? = inconclusive; · = no result given; [ ] = remark or other dose. The list is not random: actives were taken first. Their share in the collection is about 14%. Unless noted, calls come from the whole dose curve; as a rule, active = well fitted inhibition curve with a large enough effect; inconclusive = small, poorly fitted or top-dose-only effect, or another doubt; inactive = no such curve, though single readings can be large or run the other way. % is set by controls: 0 for no effect and ±100 for the full control effect.

SMILES	Pf growth 96h	HCV inhibitor	HCMV inh	Marburg entry inh	LASV entry inh	Pf growth 48h
CCOC(=O)N1CCN(Cc2nc3cc(NC(=O)c4cccs4)ccc3n2C)CC1	0.0%	?	?	?	0.3%	?
COc1ccc([C@H]2CC(=O)C[C@@H](CCn3cccn3)O2)cc1	·	·	-16.8	·	·	·
COc1ccc(NS(=O)(=O)c2cccc(NC(=O)c3ccc(Cl)nc3)c2)cc1	?	2.82µM*	-89.2*	?	5.01µM*	?
COc1cccc(CN2CCN(C(c3ccccc3)c3ccccc3)CC2)c1O	0.415µM*	-55.2%	51.5	?	?	?
COc1ccc(CCN(C)C(=O)c2cc(S(=O)(=O)NCc3ccccc3)ccc2C)cc1OC	?	8.91µM*	?	?	-1.2%	-9.1%
COc1ccc(-c2csc(N(CCCN(C)C)C(=O)c3ccc(C)cc3)n2)cc1	?	25.1µM*	-22.1	?	-0.4%[46.1 µM]	8.28µM*
CCCCN(C(=O)COC(=O)c1ccc(C=O)cc1)c1c(N)n(CCC)c(=O)[nH]c1=O	?	26.0%	0.0	-23.1%	9.8%	?
COc1cc(C(=O)O)c2c(c1C)OC(=O)c1c(C)cc(O)c(C=O)c1O2	·	32.1%	28.4	·	·	·
CCOc1ccc(-c2cc(C(=O)NCc3ccccc3)[nH]n2)c(C)c1	·	·	-20.2	·	·	·
Cc1cc(NC(=O)CCCN2C(=O)/C(=C\c3cccs3)SC2=S)no1	0.5%	5.0%	-34.3	?	17.2%	-3.4%
Cc1cc(Cl)c2oc(C(=O)NC3CCC(O)CC3)c(C)c2c1 (stereo not drawn)	0.0%	14.1µM*	-9.8	·	·	36.1%
CCOC(=O)c1c(NC(=O)CSc2nncs2)sc(C)c1-c1ccccc1	?	?	-63.9*	?	?	-7.2%
CC(C)Cn1c(N)c(C(=O)COC(=O)c2ccccc2C(=O)c2ccccc2)c(=O)n(C)c1=O	·	10µM*	-7.3	·	·	·
COc1ccc(CNC(=O)c2cccc(S(=O)(=O)N3CCCCC3)c2)cc1OC	?	6.31µM*	-87.1*	·	·	?
COc1ccccc1C(=O)NCCn1cc(SCC(=O)NCC2CCCO2)c2ccccc21 (stereo not drawn)	10.4µM*	-20.7%	1.3	-17.8%	-19.1%	?
COc1ccc(S(=O)(=O)N2CCC(C(=O)Nc3ccc(Oc4ccccc4)cc3)CC2)cc1OC	·	·	-13.3	13.4%[46.1 µM]	-0.6%[46.1 µM]	·
OCCNc1nc2ccccc2nc1NCCO	26.9%	-11.8%	8.2	-1.8%[46.1 µM]	-3.8%[46.1 µM]	49.3%
COc1cccc([C@H]2Oc3ccc(OC)cc3/C(=N\OC[C@@H](C)[C@H](OCc3ccccc3)C(C)C)[C@@H]2O)c1	·	·	·	10.0%[14.2 µM]	·	·
CCOC(=O)N1CCC(n2c(SCC(=O)N3CCCC3)nc3ccccc3c2=O)CC1	?	?	-22.1	-19.2%	?	?
CC(C)Cn1c(-c2ccco2)csc1=Nc1cccnc1	?	1.8%	-29.7	-13.9%	11.6%	14.7µM*
CCOc1cc(S(=O)(=O)NCCc2c(C)[nH]c3ccc(C)cc23)ccc1Br	·	·	-9.9	-21.2%[46.1 µM]	-15.4%[46.1 µM]	·
COc1ccc(C2NC(=O)NC(C)=C2C(=O)OCc2ccc3c(c2)OCO3)cc1OC (stereo not drawn)	483.5%	13.3%	33.4	13.7%	-4.8%	4.65µM*
COc1cc(NC(=O)CSc2nccn2C)cc(OC)c1OC	·	·	11.9	-11.5%[46.1 µM]	-1.0%[46.1 µM]	·
CCOc1ccccc1NC(=O)c1c(NC(=O)Cc2ccc(OC)cc2)sc2c1CCC2	·	·	23.0	·	7.2%[46.1 µM]	·
CC(=O)OCC(=O)[C@@]12OC(C)(C)O[C@@H]1C[C@H]1[C@H]3C[C@H](F)C4=CC(=O)C=C[C@@]4(C)[C@]3(F)[C@H](O)C[C@@]12C	?	·	·	·	·	-27.6%[12.8 µM]
SMILES	Pf growth 96h	HCV inhibitor	HCMV inh	Marburg entry inh	LASV entry inh	Pf growth 48h
CC(C)(C)c1ccc(Oc2nc3ccccn3c(=O)c2/C=C(\C#N)c2nc3ccccc3[nH]2)cc1	·	·	15.9	?	?	·
CC(C)(C)NCC(O)COc1ccccc1C1CCCC1 (stereo not drawn)	5.22µM*	?	-78.4*	·	·	2.62µM*
Oc1ccc(Br)cc1CNc1cccc2cccnc12	9.28µM*	14.3%	-62.4*	?	?	?
COc1ccc(CNC(=O)c2cccc3c(-c4cccnc4)coc23)cc1OC	·	·	-86.0*	·	·	·
COc1cccc(CNCc2ccccc2Br)c1OC	9.28µM*	?	5.2	7.3%	11.8%	2.6%
CCN(C[C@H]1N[C@@](Cc2ccccc2)(C(=O)OC)[C@H]2C(=O)N(C)C(=O)[C@@H]12)S(=O)(=O)c1ccc(-c2ccccc2)cc1	·	17.8µM*	-27.5	·	·	·
CCC(C)n1c(=N)c(C(=O)NCc2ccccc2)cc2c(=O)n3cc(C)ccc3nc21 (stereo not drawn)	·	·	-73.3*	1.0%[46.1 µM]	0.6%[46.1 µM]	·
COc1ccc2[nH]c3c(c2c1)CCN1C(=O)N([C@@H](C)C(=O)NCCc2ccc(F)cc2)C(=O)[C@]31C	8.28µM*	?	9.1	·	·	-29.4%
Cc1ccc(NC(=S)NCCN(C2CCCCC2)C2CCCC2)cc1C	?	?	-38.0	9.2µM*	?	?
COc1ccc(C(=O)OCC(=O)NC(=O)NCc2ccccc2)cc1[N+](=O)[O-]	-14.1%	20.3%	0.0	-0.5%	?	4.9%
O=[N+]([O-])c1ccc2[nH]c(O)c(N=NC(=S)NCC3CCCO3)c2c1 (stereo not drawn)	10.2%	-12.3%	39.7	10.6%	11.1%	13.7%
COc1cc(OC)c(OC)cc1CNC(=O)c1cccc(S(=O)(=O)N2CCc3ccccc3C2)c1	?	1.78µM*	?	?	?	?
CCCN1C2CCCC1CC(NC(=S)Nc1ccc(OC)cc1)C2 (stereo not drawn)	22.0%	-19.1%	-64.0*	·	·	-18.0%
CCOc1cc(-c2nc(-c3ccc(-c4ccc(OC)cc4)nc3OC)no2)cc(OCC)c1OCC	·	·	-5.5	-2.6%[46.1 µM]	14.7%[46.1 µM]	·
COc1ccc(C)cc1NC(=O)Nc1ccccc1	-11.7%	3.16µM*	40.5	0.0%	0.7%	·
Cc1ccc(Cn2c(CNC(=O)c3ccccc3Br)nc3cccnc32)cc1	·	·	-17.7	·	5.0%[46.1 µM]	·
CCOc1ccc(CCNC(=O)c2ccc(CNS(=O)(=O)c3ccccc3)cc2)cc1OCC	8.28µM*	?	-71.6*	?	-16.2%	?
CN1C[C@@H]2[C@@H]3C(=O)N(C)C(=O)[C@@H]3[C@](C)(C1=O)N2C(=O)c1ccccc1	·	7.7%	·	·	·	·
COCCNC(=O)C1(C)CCCN(Cc2c(C)nn(-c3ccccc3)c2C)C1 (stereo not drawn)	·	·	-35.4	·	·	·
Cc1ccc(CN(C(=O)Nc2cccc(Cl)c2)c2ccccn2)cc1	·	·	-17.9	3.2%[46.1 µM]	-18.8%[46.1 µM]	·
Cc1cc(C)cc(N(CCC#N)C(=O)CSc2nc3ccccc3c(=O)[nH]2)c1	·	-18.6%	14.6	10µM*	?	·

From PubChem
